Bioassay records: PubChem, several laboratories
BaF3 parental: reduces parental Ba/F3 cell viability, JAK2V617F counter-screen. CellTiter-Glo ATP luminescence. inhibition, % at 5.6 µM. hit rate 1.1% among 220,000. AID 1486;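 active means inhibition above a per-campaign cutoff, the mean inhibition of all tested compounds plus 3 SD, cut at about 27% in these data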
IEC-6 cytotox: kills IEC-6 intestinal cells in KLF5 counter-screen; hit rate 0.78% among 290,000; inhibition, % at 5 µM; AID 1825; IEC-6 cytotoxicity, luminescence viability
aSyn UTR inh: MLPCN primary screen, SNCA 5' untranslated region | hit rate 0.82% among 300,000 | alpha-synuclein 5'UTR reporter, inhibitor activity | AID 1813 | inhibition, % (tested at 7.5 µM); in the data active means inhibition above about 60%; inconclusive means no clear call, values can overlap the other calls;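 further: H4 neuroglioblastoma cells stably carrying SNCA 5'UTR luciferase fusion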
APP transl inh: APP translation inhibition; SH-SY5Y APP 5'UTR-luciferase reporter, luminescence; inhibition, % at 2 µM; hit rate 0.82% among 190,000; AID 1285;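 active means inhibition above a set limit, derived from the sample mean plus 3 SD, cut at about 45% in these data; inconclusive means one replicate passes the limit while the other fails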
KLF5 inh: kruppel-like factor 5 inhibition; DLD-1 KLF5 promoter-luciferase reporter, luminescence; inhibition, % at 5 µM; hit rate 0.23% among 290,000;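 active means inhibition above a per-plate limit of that plate's mean compound inhibition plus 3 SD, cut at about 60% in these data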;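 further: higher means less KLF5 promoter-driven luciferase light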
Ba/F3 V617F tox: reduce viability of Ba/F3 cells dependent on JAK2V617F; Ba/F3 EpoR-JAK2V617F viability, ATP luminescence; inhibition, % at 5.6 µM; hit rate 1.1% among 220,000; AID 1446;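 active means inhibition above the campaign mean plus 3 SD over all tested compounds, cut at about 24% in these data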;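 further: cytokine-independent growth of Ba/F3 cells driven by EpoR plus mutant JAK2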
IEC-6 cytotox cf: confirmation of cytotoxic compounds in rat IEC-6 intestinal epithelial cells. hit rate 63% among 1,900. inhibition, % at 5 µM. shares compounds with IEC-6 cytotox. AID 1907. IEC-6 rat intestinal epithelial viability, luminescence
Numbers stand for hits; 0 = inactive; ? = inconclusive; - = no result given. Only some compounds are listed: those with a hit (about 2.1% of all), similar ones and a draw of the others. Unless noted, no stated cut-off is given here; in the data, active means inhibition above about 22%; inactive means the rest.

SMILES	BaF3 parental	IEC-6 cytotox	aSyn UTR inh	APP transl inh	KLF5 inh	Ba/F3 V617F tox	IEC-6 cytotox cf
CN(c1ccccc1)S(=O)(=O)c1ccc(NC(=O)c2nc(S(C)(=O)=O)ncc2Cl)cc1	-	94.7	0	-	0	-	0
CCCCNC(=S)Nc1ccc(C(F)(F)F)cc1	0	0	0	0	0	0	-
COc1ccc(C(=O)N/N=C/c2ccccc2OC(=O)c2ccccc2)cc1	-	93.8	0	-	0	-	0
CC(=O)Nc1ccc(S(=O)(=O)N(C)CC(=O)OCC(=O)N(C)C2CCS(=O)(=O)C2)cc1 (stereo unspecified)	-	-	0	-	-	-	-
CC1CCCN(S(=O)(=O)c2ccc(C(=O)Nc3nnc(-c4ccco4)o3)cc2)C1 (stereo unspecified)	-	25.0	0	-	0	-	0
COc1ccc(C(=O)NC(=S)Nc2cccc3ncccc23)cc1[N+](=O)[O-]	-	0	0	-	0	-	-
O=S(=O)(c1ccccc1)N1CCN(C(c2ccccc2)c2ccc(OC(F)(F)F)cc2)CC1 (stereo unspecified)	-	0	0	-	0	-	-
COc1cc(CN2CCc3ccccc3C2)ccc1O	102.6	29.7	0	-	0	96.6	0
Cc1cnc(CNC(=O)C2CCC(=O)N(Cc3ccc(Cl)cc3)C2)[nH]1 (stereo unspecified)	-	0	0	-	0	-	-
CN(C(=O)COC(=O)C1COc2ccccc2O1)c1c(N)n(Cc2ccccc2)c(=O)[nH]c1=O (stereo unspecified)	-	-	0	-	-	-	-
CN(C)c1ccc(/C=C/c2ccc3c4ccccc4ccc3[n+]2-c2ccccc2)cc1	89.0	65.0	-	83.2	0	100.8	80.5
Cc1ccc(C)c(NC(=S)N(CCc2nc3cc(C)c(C)cc3[nH]2)Cc2cccnc2)c1	0	0	0	0	0	0	-
CC(C)CN=C(NS(=O)(=O)c1ccccc1)C(Cl)(Cl)Cl	0	0	0	0	0	0	-
O=C(CCn1cnc2ccccc2c1=O)Nc1cccc(Cl)c1Cl	0	0	0	0	0	0	-
COc1ccc(CNS(=O)(=O)c2cc3c4c(c2)C(C)C(=O)N4CCC3)cc1 (stereo unspecified)	-	0	0	-	0	-	-
COc1ccc(N(C)C2=NS(=O)(=O)c3ccccc32)cc1	61	55	0	-	0	50	30
O=[N+]([O-])c1ccc(C[n+]2cc(-c3ccccc3)n3c2CCCCC3)cc1	0	0	0	0	0	0	-
CN1CC(C(=O)O)Cc2c1ccc1ccccc21 (stereo unspecified)	0	0	0	-	0	0	-
Nc1ccc(C(=O)N/N=C/c2cn(Cc3ccccc3)c3ccccc23)cc1	-	0	0	-	0	-	-
CCOc1ccc(NC(=O)CN(C)C(=O)c2ccc(NC3CC3)c([N+](=O)[O-])c2)cc1OCC	-	-	0	-	-	-	-
O=C(C1=C[C@H](c2ccccc2)C[C@H](OCCCCO)O1)N1CCN(Cc2ccccc2)CC1	0	0	0	0	0	0	-
CC(=O)Nc1ccc(S(=O)(=O)NCCSCc2ccc(Cl)cc2Cl)cc1	0	0	0	0	0	0	-
CCc1cc2c(=O)[nH]c(-c3ccccn3)nc2s1	0	27	?	0	0	0	49
COC(=O)c1sccc1NC(=O)c1cc(-c2cccc(C)c2)nc2ccccc12	0	0	0	0	0	0	-
CCO[C@@H]1OC(C(=O)Nc2ccccc2)=C[C@H](c2coc3ccccc3c2=O)[C@H]1CCCO	0	24.8	?	0	0	0	0
SMILES	BaF3 parental	IEC-6 cytotox	aSyn UTR inh	APP transl inh	KLF5 inh	Ba/F3 V617F tox	IEC-6 cytotox cf
CN(CCOC(=O)c1ccco1)Cc1ccccc1	0	40.7	0	0	0	0	0
CCc1nnc(NC(=O)c2ccc(OC)cc2)s1	0	36	0	0	0	0	0
NC(=O)c1ccc[n+](CC(=O)c2ccccc2)c1	27	22	0	-	0	60	0
COC(=O)c1sc(NC(=O)c2ccc([N+](=O)[O-])o2)c(C#N)c1C	0	22	0	-	0	0	26
Oc1ccc(-c2cnc(-c3ccc(O)cc3)nc2)cc1	-	41	0	-	0	-	0
CCCCCCCCCn1c2c(c(=N)c3c1CCC3)CCC2	90.9	44.3	85.7	0	0	98.2	50.2
CCCn1nnnc1NCc1ccc(N(CC)CC)cc1	-	0	0	-	0	-	-
CCOc1ccccc1/C=N/Nc1ccnc(=O)[nH]1	-	0	0	-	0	-	-
CCC(=O)NC(c1ccc(Cl)cc1Cl)c1ccc2cccnc2c1O (stereo unspecified)	-	26	75	-	86	-	70
CC(C)Cn1c(N)c(C(=O)COC(=O)COc2cccc(C(F)(F)F)c2)c(=O)n(C)c1=O	-	0	0	-	0	-	-
Nn1c(Cc2ccccc2)nc2cc(Cl)ccc2c1=O	-	0	0	-	0	-	-
COc1cc(NS(=O)(=O)c2ccc(C)cc2)c2ncccc2c1	0	79.3	68.6	0	0	0	74.3
O=C(Nc1ccccc1SCC1CSc2nc3ccccc3c(=O)n21)c1cccc(Cl)c1 (stereo unspecified)	0	69.4	0	0	0	0	41.8
CS(=O)(=O)Nc1cccc2[nH]ncc12	-	-	0	0	0	-	-
CCOC(=O)c1[nH]c2c(c1C)C(=O)CC(c1ccc(F)cc1)C2 (stereo unspecified)	56	42	?	92	0	56	60
Cc1c(C(=O)OC2CCCC2)[nH]c2c1C(=O)CC(c1ccco1)C2 (stereo unspecified)	81	88	0	94	0	77	57
COc1ccc(/C=N/NC(=O)c2cc3c(OC)ccc(OC)c3[nH]2)cc1O	-	40.1	68.3	-	0	-	0
CCOC(=O)CC(NC(=O)c1cc2cccc(OC)c2oc1=O)c1ccc(OC)cc1 (stereo unspecified)	-	0	0	-	0	-	-
CCn1c(-c2ccc(N(C)C)cc2)nc2ccccc21	68	30	0	0	0	78	0
Cc1cc(OCC(=O)NNC(=O)CCc2ccccc2)ccc1Br	-	0	0	-	0	-	-
COc1ccc(S(=O)(=O)N2CCC(C(=O)NC3CCCCC3)CC2)cc1C	-	0	0	-	0	-	-
Cc1ccc(NS(=O)(=O)c2ccc(-c3cnc(C4CC4)o3)cc2)cc1	-	55.7	0	-	0	-	31.7
CCN1CCN(c2ncc3c(n2)CC(c2cc(OC)c(OC)c(OC)c2)CC3=O)CC1 (stereo unspecified)	81.7	65.1	0	0	0	80.7	57.4
O=C(Cn1ccc([N+](=O)[O-])n1)Nc1ccccn1	0	0	0	0	0	0	-
Cc1[nH]c2ccccc2c1/C=N/NC(=O)c1cc(-c2ccncc2)nc2ccccc12	-	40	0	-	0	-	54
SMILES	BaF3 parental	IEC-6 cytotox	aSyn UTR inh	APP transl inh	KLF5 inh	Ba/F3 V617F tox	IEC-6 cytotox cf
Cc1ccc(S(=O)(=O)N2CCC(C(=O)OCC(=O)N(C)CC(=O)Nc3ccc(F)cc3)CC2)cc1C	-	-	0	-	-	-	-
COc1ccc(NS(=O)(=O)c2cc(N/C(=N\S(=O)(=O)c3ccccc3)c3ccc(F)cc3)ccc2Cl)cc1	60.6	38.7	0	0	0	63.9	0
COc1ccc(NC(=O)c2ccc([N+](=O)[O-])o2)cc1	-	44	0	-	0	-	0
CN(C)C(=O)c1ccc(NC(=O)CN2C(=O)NC3(CCCc4ccccc43)C2=O)cc1 (stereo unspecified)	-	-	0	-	-	-	-
Cc1[nH]c2ccccc2c1/C=N/Nc1nc(Nc2ccc(F)cc2)nc(N2CCOCC2)n1	0	56.0	-	0	0	0	96.2
COc1ccc(C(=O)Nc2ccc(N3CCN(C)CC3)cc2)cc1	-	0	0	-	0	-	-
COc1ccc(CNC(=O)c2nc(S(=O)(=O)Cc3ccccc3)ncc2Cl)cc1	-	50	?	-	0	-	22
